Results filed as inconclusive are left out. Where a call stands in place of a potency, no number is given. Activity calls are given as the source filed them. Unless noted, the call rests on the fitted dose curve; in most records, active means well fitted curve in the direction sought with a large enough effect; inconclusive means small, poorly fitted or top-dose-only effect, or another doubt; inactive means no such curve, though single readings can be large; an effect the other way counts as inactive or inconclusive.
Columns and labels:
[1] = Cell Viability - HUV-EC-C (AID 542); further: nearly all actives have a fitted effect of over 35% in size; further: potency means the concentration at half of the fitted maximal effect
How it was run: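 HUV-EC-C normal human vascular endothelial cells, 1000 cells/well, pre-incubated 5 hr at 37 °C, then exposed to compounds for 40 hr at 37 °C in complete medium. Viability measured as intracellular ATP by CellTiter-Glo luminescence; AC50 from Hill fits.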

[2] = Cell Viability - LYMP1-002 - Assay at 16 hr (AID 948); further: potency means the concentration at half of the fitted maximal effect
How it was run: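 Acute cytotoxicity is scored as a concentration-dependent fall in intracellular ATP in a human lymphoblastoid line (LYMP1-002) after 16 hr compound exposure at 37 C, measured by luciferase luminescence.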

[3] = MultiTox-Fluor Cytotoxicity Assay - LYMP1-002 - Live Cells (AID 955)
How it was run: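 Human lymphoblastoid LYMP1-002 cells, 2500/well in complete medium, rested 5 hr at 37 C, then exposed to compounds for 16 hr at 37 C. Live-cell protease cleavage of GF-AFC read by fluorescence (Ex/Em 405/510) after 60 min at room temperature; AC50 from Hill fits.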

[4] = MultiTox-Fluor Cytotoxicity Assay - LYMP1-003 - Dead Cells (AID 961); further: nearly all actives have a fitted effect of over 70% in size; further: potency means the concentration at half of the fitted maximal effect
How it was run: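 Human lymphoblastoid LYMP1-003 cells (2500/well) were treated with compounds for 16 hr at 37 C in complete medium. Dead-cell protease release was read by bis-AAF-R110 fluorescence (Ex/Em 485/520). AC50 came from Hill fits, normalized to DMSO and 15 uM tetraoctylammonium bromide.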

[5] = MultiTox-Fluor Cytotoxicity Assay - LYMP1-003 - Live Cells (AID 962);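 further: cytotoxic hits lower the live-cell protease signal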
How it was run: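 LYMP1-003 human lymphoblastoid cells (2500/well) in complete medium were preincubated 5 hr at 37 C, then exposed to compounds for 16 hr at 37 C. Live-cell protease cleavage of GF-AFC read by fluorescence (Ex/Em 405/510); AC50 from Hill fits.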

[6] = Cell Viability - LYMP1-003 - Assay at 40 hr (AID 964); further: nearly all actives have a fitted effect of over 60% in size; further: potency means the concentration at half of the fitted maximal effect
How it was run: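 Human lymphoblastoid LYMP1-003 cells, 2500/well in complete medium, rested 5 hr at 37 C, then exposed to compounds for 40 hr at 37 C. Viability read as intracellular ATP by CellTiter-Glo luminescence; AC50 from Hill fits of concentration-response data.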

[7] = Cell Viability - LYMP2-004 (AID 966); further: nearly all actives have a fitted effect of over 65% in size; further: potency means the concentration at half of the fitted maximal effect
How it was run: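 Human lymphoblastoid cells (2500/well) in complete medium were treated with compounds for 24 hr at 37 C, then intracellular ATP was measured by CellTiter-Glo luminescence. AC50 values came from Hill-equation fits of concentration-response data.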

[8] = Cell Viability - LYMP2-009 (AID 968); further: nearly all actives have a fitted effect of over 55% in size; further: potency means the concentration at half of the fitted maximal effect
[9] = Cell Viability - LYMP2-011 (AID 969); further: nearly all actives have a fitted effect of over 60% in size; further: potency means the concentration at half of the fitted maximal effect
How it was run: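 Human lymphoblastoid cells (2500/well) were plated in complete medium, preincubated 5 hr at 37 C, then exposed to compounds for 24 hr at 37 C. Intracellular ATP was read by CellTiter-Glo luminescence, and AC50 came from Hill-equation concentration-response fits.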

[10] = Cell Viability - LYMP2-013 (AID 970); further: nearly all actives have a fitted effect of over 55% in size; further: potency means the concentration at half of the fitted maximal effect
How it was run: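 Human lymphoblastoid cells, 2500/well, were preincubated 5 hr at 37 C, then treated with compounds for 24 hr at 37 C in complete medium. Intracellular ATP was read by CellTiter-Glo luminescence; AC50 from Hill-equation fits of concentration-response data.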

[11] = Cell Viability - LYMP2-017 (AID 972); further: nearly all actives have a fitted effect of over 55% in size; further: potency means the concentration at half of the fitted maximal effect
How it was run: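 Human lymphoblastoid cells (2500/well) were seeded in complete medium, held 5 hr at 37 C, then exposed to compounds for 24 hr at 37 C. Intracellular ATP was read by CellTiter-Glo luminescence after 30 min at room temperature, with AC50 values from Hill-equation fits.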

[12] = Cell Viability - LYMP2-021 (AID 974);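 further: compound exposure lasts 24 hours at 37 °C; nearly all actives have a fitted effect of over 55% in size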; further: potency means the concentration at half of the fitted maximal effect
How it was run: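 Human lymphoblastoid cells (2500/well) were preincubated 5 hr at 37 C, then exposed to compounds for 24 hr at 37 C in complete medium. Intracellular ATP was read by CellTiter-Glo luminescence; AC50 came from Hill-equation fits of concentration-response data.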

[13] = Cell Viability - LYMP2-023 (AID 975); further: nearly all actives have a fitted effect of over 55% in size; further: potency means the concentration at half of the fitted maximal effect
How it was run: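 Human lymphoblastoid cells (2500/well) were preincubated 5 hr at 37 C, then exposed to compounds for 24 hr at 37 C in complete medium. Cellular ATP was read by CellTiter-Glo luminescence, and AC50 came from Hill-equation fits.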

[14] = Cell Viability - LYMP2-025 (AID 976); further: potency means the concentration at half of the fitted maximal effect
How it was run: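 Human lymphoblastoid LYMP2-025 cells (2500/well) were pre-incubated 5 hr at 37 C, then treated with compounds for 24 hr at 37 C in complete medium. Viability was read as intracellular ATP by CellTiter-Glo luminescence; AC50 from Hill fits.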

[15] = Cell Viability - LYMP2-006 (AID 978); further: nearly all actives have a fitted effect of over 60% in size; further: potency means the concentration at half of the fitted maximal effect
How it was run: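 Concentration-dependent loss of intracellular ATP in a human lymphoblastoid line after 24 hr treatment at 37 C was measured by CellTiter-Glo luminescence, with AC50 values obtained from standard Hill-equation modelling.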

[16] = Cell Viability - LYMP2-010 (AID 981); further: nearly all actives have a fitted effect of over 55% in size; further: potency means the concentration at half of the fitted maximal effect
How it was run: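 Human lymphoblastoid LYMP2-010 cells (2500/well) were preincubated 5 hr at 37 C, then exposed to compounds for 24 hr at 37 C in complete medium. Intracellular ATP was measured by CellTiter-Glo luminescence after 30 min at room temperature; AC50 from Hill-fitted concentration-response.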

[17] = Cell Viability - LYMP2-014 (AID 983); further: nearly all actives have a fitted effect of over 50% in size; further: potency means the concentration at half of the fitted maximal effect
How it was run: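 Human lymphoblastoid cells (2500/well) were pre-incubated 5 hr at 37 C, then exposed to compounds in complete medium for 24 hr at 37 C. Intracellular ATP was read by CellTiter-Glo luminescence after 30 min at room temperature; AC50 from Hill fits.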

[18] = Cell Viability - LYMP2-026 (AID 989); further: nearly all actives have a fitted effect of over 50% in size; further: potency means the concentration at half of the fitted maximal effect
How it was run: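 Human lymphoblastoid cells (2500/well) in complete medium were preincubated 5 hr at 37 C, then exposed to compounds for 24 hr at 37 C. Cellular ATP was read by CellTiter-Glo luminescence; AC50 from Hill-equation fits of concentration-response data.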

[19] = Cell Viability - LYMP1-002 - Assay at 40 hr (AID 994); further: nearly all actives have a fitted effect of over 60% in size; further: potency means the concentration at half of the fitted maximal effect
How it was run: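 Human lymphoblastoid cells, 2500/well in complete medium, were preincubated 5 hr at 37 C, then exposed to compounds for 40 hr at 37 C. Intracellular ATP was read by CellTiter-Glo luminescence after 30 min at room temperature; AC50 from Hill-equation fits.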

[20] = qHTS assay for small molecule disruptors of the mitochondrial membrane potential - 5 hr assay (AID 651755; calls by dose curve; further: nearly all actives have a fitted effect of over 40% in size; further: potency means the concentration at half of the fitted maximal effect)
How it was run: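 HepG2, 2,000 cells/well, overnight attach; cpd or DMSO 5 hr, 37C/5% CO2; Mito-MPS 30 min 37C; fluor 490/535 + 540/590 nm.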

| SMILES | Potency [1] | Potency [2] | Potency [3] | Potency [4] | Potency [5] | Potency [6] | Potency [7] | Potency [8] | Potency [9] | Potency [10] | Potency [11] | Potency [12] | Potency [13] | Potency [14] | Potency [15] | Potency [16] | Potency [17] | Potency [18] | Potency [19] | Potency [20] |
| --- | --- | --- | --- | --- | --- | --- | --- | --- | --- | --- | --- | --- | --- | --- | --- | --- | --- | --- | --- | --- |
| CN1[C@H]2CC(OC(=O)[C@H](CO)c3ccccc3)C[C@H]1[C@H]1O[C@H]12 (stereo partly specified) | inactive | inactive | inactive | inactive | inactive | inactive | inactive | inactive | inactive | inactive | inactive | inactive | inactive | inactive | inactive | inactive | inactive | inactive | inactive | inactive |
| C=CC(=O)OCC(CO)(COC(=O)C=C)COC(=O)C=C | 50.1 µM (active) | – | – | – | – | – | – | – | – | – | – | – | – | – | – | – | – | – | – | – |
| O=C(/C=C/c1ccc(O)c(O)c1)OC1C[C@](O)(C(=O)O)C[C@@H](O)[C@H]1O (stereo partly specified) | inactive | inactive | inactive | inactive | inactive | inactive | inactive | inactive | inactive | inactive | inactive | inactive | inactive | inactive | inactive | inactive | inactive | inactive | inactive | inactive |
| Cc1cccc(O)c1C | inactive | inactive | inactive | inactive | inactive | inactive | inactive | inactive | inactive | inactive | inactive | inactive | inactive | inactive | inactive | inactive | inactive | inactive | inactive | inactive |
| CC/C(=C(\c1ccccc1)c1ccc(OCCN(C)C)cc1)c1ccc(O)cc1 | 31.6 µM (active) | inactive | – | – | – | – | – | – | – | – | – | – | – | – | – | – | – | – | – | inactive |
| CCCCCC/C(C=O)=C\c1ccccc1 | inactive | inactive | inactive | inactive | inactive | inactive | inactive | inactive | inactive | inactive | inactive | inactive | inactive | inactive | inactive | inactive | inactive | inactive | inactive | inactive |
| CN(C)c1ccc(C2(c3ccc(N(C)C)cc3)OC(=O)c3cc(N(C)C)ccc32)cc1 | inactive | inactive | inactive | inactive | inactive | inactive | inactive | inactive | inactive | inactive | inactive | inactive | inactive | inactive | inactive | inactive | inactive | inactive | inactive | – |
| Oc1ccc2cc(SSc3ccc4cc(O)ccc4c3)ccc2c1 | – | 50.1 µM (active) | – | – | – | 50.1 µM (active) | – | 50.1 µM (active) | – | 50.1 µM (active) | 50.1 µM (active) | – | – | inactive | 50.1 µM (active) | 39.8 µM (active) | – | – | 39.8 µM (active) | 42.2 µM (active) |
| C/C=C1\C(=O)C[C@H]2[C@@H]3CCC4=CC(=O)CC[C@]4(C)[C@H]3CC[C@]12C | – | inactive | inactive | – | inactive | – | – | inactive | – | – | – | inactive | inactive | inactive | – | – | – | inactive | – | inactive |
| C=C(C)c1ccccc1 | inactive | inactive | inactive | inactive | inactive | inactive | inactive | inactive | inactive | inactive | inactive | inactive | inactive | inactive | inactive | inactive | inactive | inactive | inactive | inactive |
| O=C1OC(O)C(C(Cl)Cl)=C1Cl (stereo unspecified) | inactive | – | – | 63.1 µM (active) | – | – | 12.6 µM (active) | 25.1 µM (active) | 25.1 µM (active) | 25.1 µM (active) | 25.1 µM (active) | 20 µM (active) | 20 µM (active) | 31.6 µM (active) | 25.1 µM (active) | 15.8 µM (active) | 25.1 µM (active) | 25.1 µM (active) | – | inactive |
| CO[C@H]1/C=C/O[C@@]2(C)Oc3c(C)c(O)c4c(O)c(c5c(c4c3C2=O)NC2(CCN(CC(C)C)CC2)N=5)=NC(=O)/C(C)=C\C=C\[C@H](C)[C@H](O)[C@@H](C)[C@@H](O)[C@@H](C)[C@H](OC(C)=O)[C@@H]1C | – | inactive | inactive | inactive | inactive | – | inactive | inactive | – | – | – | inactive | inactive | inactive | – | – | inactive | – | – | inactive |
| O=C(OCC(COC(=O)c1ccccc1)(COC(=O)c1ccccc1)COC(=O)c1ccccc1)c1ccccc1 | inactive | inactive | inactive | inactive | inactive | inactive | inactive | inactive | inactive | inactive | inactive | inactive | inactive | inactive | inactive | inactive | inactive | inactive | inactive | – |
| c1ccc2c(c1)-c1cccc3c1c-2cc1ccccc13 | inactive | inactive | inactive | inactive | inactive | inactive | inactive | inactive | inactive | inactive | inactive | inactive | inactive | inactive | inactive | inactive | inactive | inactive | inactive | inactive |
| c1ccc2c(c1)ccc1cc3c(ccc4ccccc43)cc12 | inactive | inactive | inactive | inactive | inactive | inactive | inactive | inactive | inactive | inactive | inactive | inactive | inactive | inactive | inactive | inactive | inactive | inactive | inactive | – |
